Percent Effect data for 51 compounds are collected here from ChEMBL document CHEMBL3988442, “University of Dundee, Small-Polar-MMV Screening Library” (2021).

The target in assay [1] is T1, Aspartate--tRNA(Asp/Asn) ligase (Mycobacterium tuberculosis (strain ATCC 25618 / H37Rv)) (UniProt P9WFW3). Note: in the data most compounds retested in dose-response had high values.
T1 sequence (whole entry): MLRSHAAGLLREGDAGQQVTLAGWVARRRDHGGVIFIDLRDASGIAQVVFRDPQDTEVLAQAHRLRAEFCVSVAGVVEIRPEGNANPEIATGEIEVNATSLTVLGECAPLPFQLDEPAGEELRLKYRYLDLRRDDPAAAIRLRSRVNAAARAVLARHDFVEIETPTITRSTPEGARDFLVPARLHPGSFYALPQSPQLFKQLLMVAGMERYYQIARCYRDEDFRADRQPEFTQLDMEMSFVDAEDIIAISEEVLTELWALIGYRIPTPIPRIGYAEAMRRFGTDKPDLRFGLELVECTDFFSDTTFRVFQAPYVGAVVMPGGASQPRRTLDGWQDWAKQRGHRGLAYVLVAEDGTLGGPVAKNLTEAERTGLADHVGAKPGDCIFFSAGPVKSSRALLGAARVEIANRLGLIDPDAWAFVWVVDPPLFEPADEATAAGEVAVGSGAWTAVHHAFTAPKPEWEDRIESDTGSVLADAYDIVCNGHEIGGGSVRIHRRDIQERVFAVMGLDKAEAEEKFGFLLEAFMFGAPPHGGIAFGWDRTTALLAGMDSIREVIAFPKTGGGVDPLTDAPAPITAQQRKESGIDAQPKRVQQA
Briefly: Assay for Asp RNA synthetase-1 from Mycobacterium tuberculosis. Format: functional. The arrangement: scale not given: direction of the effect not stated beside the values. The note with it: 30 µM.

For assay [2], the target named is Shiga toxin 2 (Escherichia coli O157:H7) (UniProt P09385+P09386). The experiment in a line: E. coli 0.157:H7 Shiga Toxin SOP - stx2 screening assay. Further details: scale not given: direction of the effect not stated beside the values. To be noted: 30 µM. Format: functional.

In the case of `CN1CCOC(CN(C(=O)CC2CCCC2)c2nccs2)C1` (configuration not stated), the values for the Percent Effect in assay [1] and in assay [2] were 6.38% and 27.4%, respectively.

In the case of `CCN(C(c1cccnc1)c1ccc2c(c1)CCO2)S(C)(=O)=O` (configuration not stated), the Percent Effect was -3.44% in assay [1] and -49.4% in assay [2].

With `CC(O)CN1CCN(C(=O)c2ccc(N(C)C)nc2)CC1` (configuration not stated), the Percent Effect was 1.24% in assay [1] and -70% in assay [2].

For the compound `Cc1cc(C)n(CC(=O)N2CCC(NS(=O)(=O)c3ccccc3)CC2)n1`, the Percent Effect in assay [1] stood at 0.878%; in assay [2], 31.2%.

Regarding `COc1ccc(-c2ccnc3c2C(=O)CCC3)cc1`, the Percent Effect in assay [1] is -5.43%; in assay [2], -32.1%.

Take `Cc1nn(C)c(Cl)c1C(=O)NCC(c1ccsc1)N(C)C` (configuration not stated): the Percent Effect was -6.11% in assay [1] and -7.76% in assay [2].

On to `Cc1ncccc1O[C@H]1CCN(C(=O)c2cccs2)CC[C@@H]1O`, for which the Percent Effect in assay [1] is 4.9%; in assay [2], 6.92%.

For `CNC(=O)Cc1ccc(NC(=O)NC(C)C(C)C)cc1` (configuration not stated), the figures for the Percent Effect in assay [1] and in assay [2] were -6.08% and -0.988%, respectively.

For the compound `Cc1ccc(C(O)CNCCn2cccn2)cc1C` (configuration not stated), the Percent Effect in assay [1] is -5.54%; in assay [2], 2.86%.

As for `O=C(Cn1cccnc1=O)NCCc1ccc2c(c1)OCCO2`, the Percent Effect in assay [1] was 2.57%; in assay [2], -33.8%.

As to `Cc1cnn(CC2CCCN2CC(=O)Nc2nc(C)cs2)c1` (configuration not stated), the Percent Effect was 1.62% in assay [1] and -8.49% in assay [2].

Take `CCC(CNC(=O)c1ccc(=O)[nH]n1)N1CCc2ccccc2C1` (configuration not stated): the values for the Percent Effect in assay [1] and in assay [2] were 2.11% and -11.6%, respectively.

On to `CC1CCCCN1C(=O)CN1CCN(c2ccc3nncn3n2)CC1` (configuration not stated), for which the Percent Effect in assay [1] is 0.945%; in assay [2], -8.03%.

Regarding `O=C(Cn1cc(I)cn1)N1CCCC1`, the Percent Effect is -4.62% in assay [1] and -0.574% in assay [2].

For the compound `CC(C)c1nnc2n1CCN(CCCS(=O)(=O)c1ccccc1)C2`, the values for the Percent Effect in assay [1] and in assay [2] were -5.16% and -15.3%, respectively.

`Cc1nc(C)n(CC2CN(CCOCC(F)(F)F)CCO2)n1` (configuration not stated): the Percent Effect in assay [1] worked out at 3.1%; in assay [2] it was 8.57%.

As to `Cc1nonc1C(=O)N1CCCC(c2ncncc2-c2ccncc2)C1` (configuration not stated), the results for the Percent Effect in assay [1] and in assay [2] were 2.57% and 10.2%, respectively.

In the case of `CN(c1ccncn1)C1CC2(CCN(C(=O)CCc3cccs3)C2)C1` (configuration not stated), the Percent Effect is -1.32% in assay [1] and -23.3% in assay [2].

`CC(NC1(CNC(=O)Cn2cccn2)CCOCC1)c1ccccc1` (configuration not stated): the results for the Percent Effect in assay [1] and in assay [2] were -0.24% and 10.6%, respectively.

For the compound `COc1cc2nc3n(c(=O)c2cc1OC)CCN(C(C)=O)CC3`, the Percent Effect is -0.551% in assay [1] and 17% in assay [2].

For the compound `Nc1cc2c(nn1)CCN(C(=O)c1cccc3c1OCCO3)C2`, the Percent Effect is 3.34% in assay [1] and -28.6% in assay [2].

On to `c1csc(-c2nc(CN3CCOC(Cn4cncn4)C3)co2)c1` (configuration not stated), for which the Percent Effect in assay [1] came out at 21.8%; in assay [2], 19.9%.

Turning to `Cc1nnn2c1COCC(CNC(=O)c1ccc3[nH]ccc3c1)C2` (configuration not stated), the values for the Percent Effect in assay [1] and in assay [2] were 0.238% and -35.3%, respectively.

In the case of `O=C(NCCc1cccc(F)c1)NCC(O)c1cccc(F)c1` (configuration not stated), the Percent Effect in assay [1] is -1.7%; in assay [2] it was 32.2%.

With `COc1cc(N2CCCC(c3nccn3Cc3cscn3)C2)nc(N)n1` (configuration not stated), the Percent Effect in assay [1] was -2.33%; in assay [2], 14.5%.

Take `c1cnn(CC2CCCN2c2ncnc3sccc23)c1` (configuration not stated): the Percent Effect in assay [1] was determined as 5.36%; in assay [2] it was 26.3%.

As for `Cc1nc(C)n(CC2CCCN2Cc2cn3ccsc3n2)n1` (configuration not stated), the Percent Effect in assay [1] was 1.75%; in assay [2] it was -76%.

With `CCCc1n[nH]c(C2CN(CCCOc3ccccc3)CCO2)n1` (configuration not stated), the Percent Effect is 0.946% in assay [1] and 5.54% in assay [2].

Take `O=C(c1cccc(Cl)c1)N1CCCn2c(CN3CCCCC3)nnc2C1`: the Percent Effect in assay [1] is -2.93%; in assay [2], -13.3%.

In the case of `O=C(O)C1(Cc2cc(-c3ccc(F)cc3F)no2)CCOCC1`, the Percent Effect in assay [1] was 0.819%; in assay [2], -13.5%.

For `Cc1ccc(-n2nnc(CC(=O)N3CCOCC3)c2C)cc1`, the results for the Percent Effect in assay [1] and in assay [2] were 2.26% and -28%, respectively.

As to `CCCOc1ccc(NC(=O)NCCC(=O)N(C)C)cc1Cl`, the results for the Percent Effect in assay [1] and in assay [2] were 1.09% and -67.2%, respectively.

On to `FC(F)(F)COCCN1CCN(c2ccc3nncn3n2)CC1`, for which the Percent Effect in assay [1] is 0.546%; in assay [2] it was -42.1%.

Take `COCc1ccc(CN2CCC(O)(Cn3ccc4ncccc43)CC2)o1`: the Percent Effect was 0.485% in assay [1] and -34.6% in assay [2].

With `CCc1ncc2c(n1)CN(Cc1nc(C)c(C)o1)CC2`, the Percent Effect was 0.259% in assay [1] and -23.6% in assay [2].

`CC(=O)Nc1nc(C(=O)N2CCCC2c2ccccc2C)cs1` (configuration not stated): the Percent Effect in assay [1] is -0.698%; in assay [2], 1.85%.

`COc1cccc2c1OCC(NC(=O)NC1CCN(C3CC3)CC1)C2` (configuration not stated): the figures for the Percent Effect in assay [1] and in assay [2] were -3.21% and 3.63%, respectively.

Turning to `CCc1cnc(C)nc1NCCN1CCCCCC1`, the Percent Effect in assay [1] was 4.13%; in assay [2] it was -69.6%.

On to `CNc1cncc(C2CCCN2C(=O)c2ccc3oc(=O)n(C)c3c2)n1` (configuration not stated), for which the Percent Effect in assay [1] was found to be 5.14%; in assay [2] it was 3.86%.

Consider `O=C(CCc1ccccc1)NCC1CCN(Cc2ccsc2)CC1`, for which the Percent Effect was -3.19% in assay [1] and -9.05% in assay [2].

`c1ccc(N2CCOC3(CCCN(c4nncs4)C3)C2)nc1` (configuration not stated): the Percent Effect in assay [1] turned out to be 6.43%; in assay [2] it was 1.67%.

As to `O=C(COc1coc(CN2CCOCC2)cc1=O)c1ccc(Cl)cc1`, the Percent Effect in assay [1] is 4.37%; in assay [2] it was -57.8%.

As for `N#Cc1ccnc(N2CCN(C(=O)Cc3ccc4c(c3)CCO4)CC2)c1`, the Percent Effect in assay [1] was determined as 0.144%; in assay [2], 6.14%.

As for `O=C(CCSc1ccc(F)cc1)NS(=O)(=O)c1ccc2c(c1)OCCO2`, the results for the Percent Effect in assay [1] and in assay [2] were -0.411% and -1.47%, respectively.

Consider `CC(NC(N)=O)C(=O)N(C)CCCc1cc(-c2ccccc2)no1` (configuration not stated), for which the values for the Percent Effect in assay [1] and in assay [2] were 3.41% and 22.8%, respectively.

As for `COCCN1C(=O)C[C@H]2[C@H]1CCN2Cc1ccc(OC)cc1`, the Percent Effect in assay [1] is 6.6%; in assay [2] it was -4.38%.

With `CN(CCc1ccccc1)Cc1cc(C(=O)N2CCN(C)C(=O)C2)no1`, the Percent Effect in assay [1] was -2.28%; in assay [2], -18.1%.

On to `CC1CN(c2ccc(CNC(=O)c3ccn(C)c(=O)c3)cn2)CCO1` (configuration not stated), for which the Percent Effect was -6.51% in assay [1] and -19.6% in assay [2].

Consider `Cc1cc(C(=O)N2C[C@@H]3COC[C@]3(c3nnc(C4CC4)o3)C2)on1`, for which the Percent Effect in assay [1] was 2.94%; in assay [2] it was -27.3%.

With `COc1cc(CN(C(=O)Nc2cccnc2OC)C2CC2)ccc1O`, the Percent Effect in assay [1] is -2.28%; in assay [2], 11.9%.

In the case of `O=C(O)c1cc2c(nc1O)CC(c1cccc(Cl)c1)CC2=O` (configuration not stated), the Percent Effect in assay [1] is 0.494%; in assay [2], -22.1%.
